According to ChEMBL document CHEMBL4513216, “Probing the Open Global Health Chemical Diversity Library for Multistage-Active Starting Points for Next-Generation Antimalarials” (ACS Infect Dis, 2020):
Among all 69,000 compounds or so, about 8,600 (12%) showed an effect of 50% or more. What follows is part of a selection rich in strong results, with near analogues and random picks from the rest.

Tested on: Plasmodium berghei
Assay: Screen against P. berghei liver stage (PbLuc), transformed with Luciferase, at 10uM
Format: functional, HepG2
Conditions: tested at 10 uM

| Structure (SMILES) | INHIBITION [%] |
| --- | --- |
| Cc1n[nH]c(C)c1NC(=O)CN1CCCC1c1noc(C(C)C)n1 (configuration not stated) | 14.1 |
| CCc1nc(NC(=O)Cc2csc(-c3nnc[nH]3)n2)sc1C | 55.4 |
| Cc1nc(CN2CCC(N(C)Cc3nnc(C4CC4)n3C)C2)oc1C (configuration not stated) | 16.8 |
| CCn1ncc2c1CCCC2NCc1ccc(C)s1 (configuration not stated) | -21.9 |
| COCc1nc(CNC2CCCC(C)(C)C2)no1 (configuration not stated) | 25.1 |
| CCn1ccnc1CNc1nccc(-c2cn(C)nc2C)n1 | -67.9 |
| COCCN1CC[C@H](OC)[C@@H]1Cc1ccccc1 | 10 |
| CC1CN(S(=O)(=O)c2ccc(C(=O)NCC(F)F)cc2)CCCO1 (configuration not stated) | 49.2 |
| CN1CCOC[C@H]1c1nc(C(C)(C)C)c[nH]1 | 50.2 |
| O=C([C@H]1C[C@H]2OCC[C@H]2N(Cc2ccc(F)cc2)C1)N1CCCCO1 | 38.1 |
| CC1(c2ccccc2)CCCN(Cc2nnc(-c3cccnc3)o2)C1 (configuration not stated) | 5.91 |
| CNC(=O)[C@H]1C[C@H]2CN(Cc3ccc(OC)cc3)C[C@@H]1O2 | 8.66 |
| CN(C)c1nc2c(c(N3CCc4ccccc4C3)n1)CCNC2 | 66.7 |
| CCS(=O)(=O)N1CCC2(CCC2NC(=O)c2ccn(C)c2)CC1 (configuration not stated) | 8.53 |
| CCc1nc(C2CCCN2Cc2noc(Cc3ccccc3)n2)no1 (configuration not stated) | 72.8 |
| c1nc(CCNc2nc(C3CC3)nc3c2CCNCC3)c[nH]1 | -3.77 |

| Structure (SMILES) | INHIBITION [%] |
| --- | --- |
| Cc1cnc(C)c(N2CCC3(CCCN(C4CCOCC4)C3=O)C2)n1 (configuration not stated) | -30 |
| COc1ccc(C2Nc3ccccc3C3=NCCCN32)cc1OC (configuration not stated) | 54 |
| c1cncc(CN2CCCC3(COCCN(c4cnccn4)C3)C2)c1 (configuration not stated) | 12.7 |
| Cc1cc(N2CCC(Cc3ccncc3)C2)ncn1 (configuration not stated) | -2.09 |
| Cc1ccc(-c2nnc(C3CCCN3S(=O)(=O)c3cnn(C)c3C)o2)s1 (configuration not stated) | 19.02 |
| Cn1cc(C(=O)N2CC[C@@H]3[C@@H]2CCN3c2ncc(F)cn2)cn1 | 2.4 |
| Cc1ccccc1NC(=O)N1CCN(C(=O)C2CC2)[C@@H]2CS(=O)(=O)C[C@@H]21 | -5.22 |
| Cc1nc(CN2CCN(C(C)c3nc(C4CC4)no3)CC2)no1 (configuration not stated) | -21.9 |
| CCc1cc(CN(C)C(=O)c2cc(=O)[nH]c(=O)[nH]2)on1 | -34.8 |
| CCOc1cc(=O)n2c(c1C(=O)OCc1ccc(C)cc1)CCCC2 | 32.2 |
| CCC(=O)N1CCCC(c2ncc3c(n2)CCN(C)C3)C1 (configuration not stated) | 10 |
| c1cnc(N2CCCC(c3csc(Nc4cnccn4)n3)C2)nc1 (configuration not stated) | 61.3 |
| CC(C)c1noc(CCC(=O)N2CCSCC2)n1 | 51.8 |
| CC(CNCc1ccc(Cl)c(Cl)c1)Oc1ccccn1 (configuration not stated) | -41.8 |
| Cc1nnc2ccc(OCCNS(=O)(=O)c3cccs3)nn12 | 3.13 |
| Cn1nc(N2CCCC(C(=O)Nc3nc4ccccc4s3)C2)ccc1=O (configuration not stated) | 82.2 |
